From PubChem BioAssay
Pemphigus Ab inh – human desmoglein-3 autoantibody binding inhibition; P32926; DSG3-coupled beads, scFv-anti-DSG3-GFP binding, flow cytometry; hits give low values; binding (percent of control), % at 10 µM; 310,000 tested, 0.48% active;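 active = binding more than 3 SD below its plate's average and above zero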;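 also: hits lower antibody fragment binding to DSG3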
PAFAH1B2 FP inh – PAFAH1B2 (human) inhibition; P68402; recombinant PAFAH1B2, FP-rhodamine activity probe, fluorescence polarization; inhibition, % at 3.39 µM; 340,000 tested, 1.2% active; AID 492953;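 active = inhibition above the mean of all tested compounds plus 3 SD, cut at about 24% in these data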;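 also: 0% = enzyme with DMSO and 100% = wells lacking PAFAH1B2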
Target sequence (P68402 whole entry, looked up): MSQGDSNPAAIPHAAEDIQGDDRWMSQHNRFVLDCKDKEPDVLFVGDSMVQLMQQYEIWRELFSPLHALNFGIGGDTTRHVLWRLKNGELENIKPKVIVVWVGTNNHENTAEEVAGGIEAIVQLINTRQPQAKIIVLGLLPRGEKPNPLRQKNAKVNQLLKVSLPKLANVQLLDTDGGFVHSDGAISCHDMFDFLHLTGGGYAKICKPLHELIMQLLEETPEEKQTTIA
pPAFAH inh – pPAFAH (human) enzyme inhibition; recombinant pPAFAH, FP-rhodamine probe fluorescence polarization; AID 463082; inhibition, % at 3.39 µM; Q13093; 330,000 tested, 1.5% active;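 active = inhibition above the mean inhibition across the screen plus 3 SD, cut at about 25% in these data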;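 also: inhibitors block binding of the rhodamine activity-based probe so polarization drops; 0% = enzyme with DMSO and 100% = wells lacking pPAFAH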
PAFAH1B3 FP inh – inhibitors of human PAFAH1B3; Q15102; recombinant PAFAH1B3, FP-rhodamine probe, fluorescence polarization; inhibition, % at 3.39 µM; 340,000 tested, 0.28% active; AID 492972;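 active = inhibition above the screen-wide average of all tested compounds plus 3 SD, cut at about 25% in these data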;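 also: 0% = enzyme with DMSO only and 100% = wells lacking PAFAH1B3 protein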
PAFAH2 FP inh – PAFAH2 (human) inhibition; Q99487; recombinant PAFAH2, FP-rhodamine activity probe, fluorescence polarization; inhibition, % at 3.39 µM; 340,000 tested, 0.99% active; AID 492956;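 active = inhibition above the mean over all tested compounds plus 3 SD, cut at about 30% in these data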;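 also: inhibitors block probe labeling of enzyme so polarization drops; 0% = enzyme with DMSO and 100% = wells lacking PAFAH2 protein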
PfM18AAP inh-1 – PfM18AAP enzyme inhibition. inhibition, % at 7.35 µM. recombinant PfM18AAP, H-Glu-NHMec fluorogenic cleavage. AID 1822. 290,000 tested, 1.2% active;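 active = inhibition above the campaign mean inhibition over all tested compounds plus 3 SD, cut at about 28% in these data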;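 also: 0% = plate median of test compound wells and 100% = 2 mM ZnCl2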
PfM18AAP inh-2 – confirmation of Plasmodium falciparum M18 aspartyl aminopeptidase inhibitors; AID 2170; recombinant PfM18AAP, H-Glu-NHMec fluorogenic cleavage; shares compounds with PfM18AAP inh-1; 2,400 tested, 28% active; inhibition, % at 7.35 µM;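 active = mean inhibition over replicate wells above the hit cutoff set for the earlier primary screen, cut at about 29% in these data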;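 also: 0% = median of test compound wells and 100% = 2 mM ZnCl2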
CTSL1 counter – Cathepsin L (human) inhibition, confirmation; inhibition, % at 5.96 µM; purified cathepsin L1, Z-Leu-Arg-MCA fluorescence; shares compounds with PfM18AAP inh-1; AID 2178; 2,400 tested, under 10 active;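 active = average inhibition across replicates above the hit cutoff set in the earlier primary screen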;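 also: 0% = median of test compound wells and 100% = Z-Phe-Ala-diazomethylketone 1 µM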
Target sequence (P07711 whole entry, looked up): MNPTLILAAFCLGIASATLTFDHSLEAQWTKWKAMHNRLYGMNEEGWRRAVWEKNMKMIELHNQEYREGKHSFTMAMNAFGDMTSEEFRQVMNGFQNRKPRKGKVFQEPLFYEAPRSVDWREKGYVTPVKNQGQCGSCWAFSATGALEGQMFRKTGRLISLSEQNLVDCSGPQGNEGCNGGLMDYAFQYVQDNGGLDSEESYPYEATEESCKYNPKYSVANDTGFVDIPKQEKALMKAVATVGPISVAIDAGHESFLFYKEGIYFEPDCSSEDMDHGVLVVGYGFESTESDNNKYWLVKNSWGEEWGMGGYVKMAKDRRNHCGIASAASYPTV
* marks the source's active call; other numbers are inactive results; nt = not tested or not shown. The list is not random: actives were taken first. Their share in the collection is about 3.8%.

SMILES | Pemphigus Ab inh | PAFAH1B2 FP inh | pPAFAH inh | PAFAH1B3 FP inh | PAFAH2 FP inh | PfM18AAP inh-1 | PfM18AAP inh-2 | CTSL1 counter
CCOC(=O)c1ccc(NC2=CC(=O)CC(c3ccco3)C2)cc1 (centres undefined) | nt | -3 | -1 | 3 | 6 | 11 | nt | nt
CCN(CC)S(=O)(=O)c1ccc(NN)nc1 | 82 | 4 | 2 | 4 | 0 | 45* | 41* | -2
CC1CCCCC1NC(=O)C(=O)NCC1CCCO1 (centres undefined) | 115 | -1 | 3 | 13 | 0 | 5 | nt | nt
NNc1nc2c(-c3cccc(C(F)(F)F)c3)nnn2c2ccccc12 | 106 | -2 | nt | -5 | -8 | 35* | -106 | -6
CCO/C([O-])=N/c1sn[n+](C)c1C | 96 | nt | -2 | nt | nt | 3 | nt | nt
O=C(O)Cn1cc(/C=N/Nc2ccc([N+](=O)[O-])cn2)c2ccccc21 | 104 | 4 | nt | 4 | 1 | 53* | -20 | -1
O=C(CN(C(=O)c1csnn1)c1ccc(Br)cc1)NC1CCCCC1 | 112 | 2 | 6 | -3 | -6 | -1 | nt | nt
O=C(NCCCCc1ccccc1)Nc1cccc(F)c1 | 111 | 10 | -5 | 8 | 0 | 5 | nt | nt
COc1ccc(C(=O)NC(Cn2ccnc2)C(C)(C)C)cc1OC1CCN(C(C)C)CC1 (centres undefined) | 105 | -1 | 2 | 11 | 5 | 4 | nt | nt
FC(F)Oc1ccc(/C=N/n2c(Cc3ccc(Br)cc3)n[nH]c2=S)cc1 | 106 | 20 | 8 | 4 | 10 | 46* | -5 | 0
O=c1[nH]c(CSc2ncn[nH]2)nc2ccccc12 | 99 | 0 | 1 | 6 | 5 | 69* | 73* | 5
CC(C)NC(=S)NNc1nc2ccccc2s1 | 106 | 0 | -7 | 4 | 4 | 41* | 34* | 1
CC(Nc1ccc(Br)cc1)C(=O)NC(=O)NC1CCCCC1 (centres undefined) | 103 | nt | nt | nt | nt | nt | nt | nt
O=S(=O)(Nc1ncn[nH]1)c1ccc2ccccc2c1 | 93 | 5 | 4 | 6 | -1 | 51* | 41* | -2
COc1ccc(NS(=O)(=O)c2cccc(NC(=O)CCC(=O)c3cccs3)c2)cc1 | 94 | -3 | 33* | -2 | -1 | 0 | nt | nt
COc1ccc(CCN(C)CC(O)COc2ccc(C(C)=O)cc2OC)cc1OC (centres undefined) | nt | 8 | 5 | -3 | -8 | 0 | nt | nt
S=c1[nH]nc(CCc2ccccc2)n1-c1ccccc1 | 98 | -2 | 4 | 0 | -3 | 21 | nt | nt
Cc1ccc(SCCC(=O)OCn2nnc3ccccc3c2=O)cc1 | 97 | 22 | 13 | 2 | 3 | -2 | nt | nt
COc1ccc(OC)c(S(=O)(=O)N2CCCC2C(=O)NC(C)c2ccccc2)c1 (centres undefined) | 117 | 1 | -1 | -1 | -4 | -1 | nt | nt
CCOC(=O)N1CCC(NC(=O)c2ccc3c(c2)sc2nc(-c4ccccc4)cn23)CC1 | 105 | -3 | 11 | -6 | -11 | 40* | -17 | 0
OCC1OC(n2ccc3c(SCc4ccccc4)ncnc32)C(O)C1O (centres undefined) | 94 | 6 | nt | 14 | 7 | nt | nt | nt
CC(C)C1NC(C(=O)O)Cc2c1[nH]c1ccccc21 (centres undefined) | 95 | -2 | 2 | -5 | -2 | 37* | 29* | -1
Oc1ccc(O)c(Cc2nc3ccccc3[nH]2)c1 | 99 | -1 | 8 | 1 | -2 | 44* | 71* | -6
Cc1ccc(OCC(=O)n2cnnc2N)c(C)c1 | nt | nt | 1 | nt | nt | 57* | 54* | -4
Cc1cc(O)c(C(=O)/C=C/c2ccccc2)c(=O)o1 | 122 | 4 | nt | 4 | 6 | 10 | nt | nt
SMILES | Pemphigus Ab inh | PAFAH1B2 FP inh | pPAFAH inh | PAFAH1B3 FP inh | PAFAH2 FP inh | PfM18AAP inh-1 | PfM18AAP inh-2 | CTSL1 counter
O=C(NCCc1ccc(Cl)cc1)c1ccc2nc[nH]c2c1 | 93 | 24 | 7 | 2 | 4 | -2 | nt | nt
COc1ccccc1C(=O)O[C@H]1[C@H](Cc2ccccc2)NS(=O)(=O)[C@H]2C[C@@H]3C=C[C@]12O3 | 101 | -3 | -9 | -3 | -13 | nt | nt | nt
COc1cccc(CN(C)Cc2c(O)ccc3ccccc23)c1 | 106 | 8 | -1 | 10 | -2 | 27 | nt | nt
C[n+]1cccc(C2C(C#N)=C(N)Oc3c2ccc2ccccc32)c1 (centres undefined) | 109 | 9 | 2 | 4 | 6 | 38* | -26 | -6
O=C(CSc1nnc(-c2cccc(F)c2)o1)Nc1nncs1 | 100 | 4 | 2 | 0 | 1 | 50* | -32 | -3
CC1(C)CC(=O)C(CC(=O)c2ccccc2)=C(NN=C(N)N)C1 | 100 | nt | nt | nt | nt | nt | nt | nt
O=C(NNc1ccc([N+](=O)[O-])cc1)c1ccccc1F | 118 | 2 | nt | 5 | -1 | 39* | 16 | 9
CC(=O)c1c(C(C)=O)c(C)n(-c2ccc(N)c(C)c2)c1C | 60 | 2 | 0 | 10 | 2 | 32* | -40 | 0
Cc1ccc(/C=N/Nc2nc(Cl)c(Cl)cc2Cl)s1 | 116 | 2 | 5 | 7 | 11 | 46* | -42 | -1
CC1(C)CC2(CC(c3ccccc3F)c3ccc(O)c(O)c3O2)NC(=S)N1 (centres undefined) | 92 | 7 | 33* | -3 | -1 | 49* | 81* | 5
COc1cc(/C=N/n2cc(-c3ccccc3)[nH]c2=S)cc(OC)c1O | 84 | 2 | 1 | 0 | -4 | 62* | 48* | 2
CN(C)CCCN1c2ccccc2Sc2ccc(C(F)(F)F)cc21 | 104 | 8 | 11 | 11 | -12 | -6 | nt | nt
O=C(NNc1nc2c(F)cccc2s1)c1ccccc1 | 118 | 4 | 2 | 18 | 2 | 43* | 25 | -2
Cc1cccc2sc(NNC(=O)c3ccc(S(=O)(=O)N4CCc5ccccc5C4)cc3)nc12 | 97 | 5 | 9 | 20 | 0 | 37* | -42 | -2
COc1ccc(C(=O)OCC(=O)Nc2ccc(OC)c(S(=O)(=O)N3CCCCC3)c2)cc1[N+](=O)[O-] | 92 | 1 | nt | -1 | 15 | nt | nt | nt
CC(C)C(C(=O)Nc1ncn[nH]1)N1C(=O)c2ccccc2C1=O (centres undefined) | 98 | 7 | 3 | -3 | -2 | 40* | 56* | 5
COc1ccc(-c2csc(NC(=O)c3ccccc3F)n2)cc1 | 104 | -2 | 1 | 11 | -7 | -3 | nt | nt
Cc1cc(C(F)(F)F)cc(NNC(=O)NC(=O)c2c(F)cccc2Cl)n1 | 105 | 3 | 1 | 6 | 4 | 42* | -3 | 6
NNC(=S)Nc1cc(S(=O)(=O)N2CCOCC2)ccc1N1CCOCC1 | 125 | 3 | 3 | 6 | 8 | 40* | 14 | -8
